In PubChem BioAssay (EPA / NIEHS) one finds outcome and AC50 data, which are given here for 58 molecules.

Results filed as inconclusive are left out. More than one record can exist for a structure, and the calls need not agree. Calls of active or inactive are those of the source. Rule for the calls: active = hit-call score of the fitted dose curve at least 0.9, where 1 is the maximum; inconclusive = response in the unintended direction; inactive = score below 0.9.

The nature of experiment [1]: ACEA_AR_agonist_AUC_viability: ACEA Biosciences xCELLigence Real-Time Cell Analysis on Androgen Receptor Agonism for Viability (AID 2283775).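 For AC50: viability read 80 hours after compound addition.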 The procedure, abridged: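 Viability endpoint from xCELLigence impedance in 22Rv1 prostate cells at 80 h. Eight-point series, 100 uM maximum final.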
Experiment [2] can be described thus: ACEA_AR_antagonist_AUC_viability: ACEA Biosciences xCELLigence Real-Time Cell Analysis on Androgen Receptor Antagonism for Viability (AID 2283776).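 Note: area under impedance growth curve at 80 h after dosing as viability; hits lower the growth signal relative to DMSO meaning cytotoxicity.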 The procedure, abridged:
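22Rv1 human prostate cancer cells were seeded on electrode plates, monitored overnight, then exposed to eight 1:4 dilutions from 100 uM final. Impedance-based growth kinetics at 80 h gave an AUC viability endpoint normalized to DMSO.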

Experiment [3] concerns the target zebrafish Estrogen Receptor (ESR1), esr1 (gene 259252) (UniProt P57717). Nature of the experiment: ATG_zfER1_XSP1: Attagene TRANS-FACTORIAL Multi-Species (XSP1) HepG2 Assay for zebrafish Estrogen Receptor (ESR1) (AID 2283772). The procedure, abridged: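 Transfect HepG2 with GAL4-UAS multi-reporter constructs; treat 24 h (medium carries 3 nM 6-alpha-fluorotestosterone); extract RNA, reverse-transcribe, PCR-amplify, FAM-label, digest with HpaI; resolve by capillary electrophoresis and compare against DMSO baseline.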

Experiment [4] deals with zebrafish Estrogen Receptor (ESR2B), gene 317733. Nature of the experiment: ATG_zfER2b_XSP1: Attagene TRANS-FACTORIAL Multi-Species (XSP1) HepG2 Assay for zebrafish Estrogen Receptor (ESR2B) (AID 2283773). The procedure, abridged: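 Human hepatoma HepG2, transiently transfected with multi-reporter units; exogenous zebrafish ESR2B-Gal4 activity measured. Exposure 24 h alongside 3 nM 6-alpha-fluorotestosterone to partly stimulate AR.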

Experiment [5] has as its system frog Estrogen Receptor (ESR2), gene 100174814. The experiment is described as follows: ATG_frER2_XSP1: Attagene TRANS-FACTORIAL Multi-Species (XSP1) HepG2 Assay for frog Estrogen Receptor (ESR2) (AID 2283774). The procedure, abridged:
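Multiplexed TRANS-format reporter assay in human hepatoma HepG2: chimeric nuclear receptor-Gal4 activity reported as mRNA induction at 24 h, detected by fluorescent RT-PCR products on capillary electrophoresis and fitted upward from DMSO baseline.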

In experiment [6] the test system is frog Estrogen Receptor (ESR1), gene 398734. The experiment is described as follows: ATG_frER1_XSP1: Attagene TRANS-FACTORIAL Multi-Species (XSP1) HepG2 Assay for frog Estrogen Receptor (ESR1) (AID 2283777). The procedure, abridged: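 After transient transfection and 24 h compound treatment, total RNA from HepG2 cells was reverse-transcribed, amplified, FAM-labeled and resolved by capillary electrophoresis. Signal increases were fitted against DMSO controls.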

For experiment [7], the system named is zebrafish Estrogen Receptor (ESR2A), gene 317734. Nature of the experiment: ATG_zfER2a_XSP1: Attagene TRANS-FACTORIAL Multi-Species (XSP1) HepG2 Assay for zebrafish Estrogen Receptor (ESR2A) (AID 2283778). The procedure, abridged:
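Gain-of-signal reporter transcription readout from GAL4-UAS units in transiently transfected HepG2 cells, 24 h exposure, 3 nM 6-alpha-fluorotestosterone co-present. Detection by RT-PCR with capillary electrophoresis fluorescence.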

For experiment [8], the target named is chicken Estrogen Receptor (ESR1), ESR1 (gene 396099) (UniProt P06212). The experiment is described as follows: ATG_chERa_XSP1: Attagene TRANS-FACTORIAL Multi-Species (XSP1) HepG2 Assay for chicken Estrogen Receptor (ESR1) (AID 2283779). The procedure, abridged:
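Gain-of-signal reporter transcription, relative to DMSO, was scored in transiently transfected HepG2 cells after a 24 h dose. Fluorescence intensity of amplified, digested reporter cDNA fragments served as the endpoint.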

Experiment [9] addresses Estrogen receptor (Homo sapiens) (UniProt P03372). The experiment is described as follows: ATG_hERa_XSP1: Attagene TRANS-FACTORIAL Multi-Species (XSP1) HepG2 Assay for human Estrogen Receptor (ESR1) (AID 2283780). The procedure, abridged: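 Reporter transcripts from multiplexed GAL4-UAS units driven by NR-Gal4 chimeras in transiently transfected HepG2 were measured by RT-PCR with capillary electrophoresis 24 h post-dose, with 3 nM 6-alpha-fluorotestosterone present; gain-of-signal relative to DMSO.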

Experiment [10] has as its system turtle Estrogen Receptor (ESR1), gene 101933533. Nature of the experiment: ATG_trERa_XSP1: Attagene TRANS-FACTORIAL Multi-Species (XSP1) HepG2 Assay for turtle Estrogen Receptor (ESR1) (AID 2283781). The procedure, abridged: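 Cell-based chimeric NR-Gal4 transactivation; HepG2; 24 h dosing; mRNA reporter detected by RT-PCR and capillary electrophoresis fluorescence.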

Estrogen receptor (Homo sapiens), sequence (P03372 whole entry, looked up, the tested form may be a part): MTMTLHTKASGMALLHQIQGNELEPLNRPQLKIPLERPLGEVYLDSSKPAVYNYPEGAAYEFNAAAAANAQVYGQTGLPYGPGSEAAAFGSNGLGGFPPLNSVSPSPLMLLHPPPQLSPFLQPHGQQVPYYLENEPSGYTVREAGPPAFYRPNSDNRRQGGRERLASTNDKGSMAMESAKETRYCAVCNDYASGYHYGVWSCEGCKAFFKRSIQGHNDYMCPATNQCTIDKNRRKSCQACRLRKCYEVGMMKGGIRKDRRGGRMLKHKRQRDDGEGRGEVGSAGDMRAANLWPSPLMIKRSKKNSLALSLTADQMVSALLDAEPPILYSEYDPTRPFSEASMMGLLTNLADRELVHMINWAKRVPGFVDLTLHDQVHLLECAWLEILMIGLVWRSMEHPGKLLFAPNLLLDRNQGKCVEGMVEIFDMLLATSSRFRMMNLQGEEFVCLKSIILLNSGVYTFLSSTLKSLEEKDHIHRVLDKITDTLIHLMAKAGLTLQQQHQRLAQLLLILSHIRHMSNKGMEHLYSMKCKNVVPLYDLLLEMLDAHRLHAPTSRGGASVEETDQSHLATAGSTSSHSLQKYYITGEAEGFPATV
zebrafish Estrogen Receptor (ESR1), esr1 (gene 259252), sequence (P57717 whole entry, looked up, the tested form may be a part): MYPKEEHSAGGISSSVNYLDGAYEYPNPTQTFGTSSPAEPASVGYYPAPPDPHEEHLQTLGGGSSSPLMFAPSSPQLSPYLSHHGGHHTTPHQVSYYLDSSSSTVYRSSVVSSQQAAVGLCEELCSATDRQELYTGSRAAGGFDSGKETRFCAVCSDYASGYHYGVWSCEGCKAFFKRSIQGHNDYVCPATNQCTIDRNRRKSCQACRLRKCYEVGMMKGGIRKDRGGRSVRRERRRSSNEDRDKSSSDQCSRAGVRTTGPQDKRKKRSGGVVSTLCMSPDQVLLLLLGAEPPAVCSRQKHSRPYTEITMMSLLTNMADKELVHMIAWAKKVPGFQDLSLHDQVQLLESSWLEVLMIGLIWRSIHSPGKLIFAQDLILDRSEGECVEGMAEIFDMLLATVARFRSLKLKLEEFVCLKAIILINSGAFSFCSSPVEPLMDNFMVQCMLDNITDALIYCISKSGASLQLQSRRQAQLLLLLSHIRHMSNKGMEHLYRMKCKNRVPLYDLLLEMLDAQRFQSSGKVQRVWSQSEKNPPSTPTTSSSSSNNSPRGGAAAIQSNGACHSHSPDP
chicken Estrogen Receptor (ESR1), ESR1 (gene 396099), sequence (P06212 whole entry, looked up, the tested form may be a part): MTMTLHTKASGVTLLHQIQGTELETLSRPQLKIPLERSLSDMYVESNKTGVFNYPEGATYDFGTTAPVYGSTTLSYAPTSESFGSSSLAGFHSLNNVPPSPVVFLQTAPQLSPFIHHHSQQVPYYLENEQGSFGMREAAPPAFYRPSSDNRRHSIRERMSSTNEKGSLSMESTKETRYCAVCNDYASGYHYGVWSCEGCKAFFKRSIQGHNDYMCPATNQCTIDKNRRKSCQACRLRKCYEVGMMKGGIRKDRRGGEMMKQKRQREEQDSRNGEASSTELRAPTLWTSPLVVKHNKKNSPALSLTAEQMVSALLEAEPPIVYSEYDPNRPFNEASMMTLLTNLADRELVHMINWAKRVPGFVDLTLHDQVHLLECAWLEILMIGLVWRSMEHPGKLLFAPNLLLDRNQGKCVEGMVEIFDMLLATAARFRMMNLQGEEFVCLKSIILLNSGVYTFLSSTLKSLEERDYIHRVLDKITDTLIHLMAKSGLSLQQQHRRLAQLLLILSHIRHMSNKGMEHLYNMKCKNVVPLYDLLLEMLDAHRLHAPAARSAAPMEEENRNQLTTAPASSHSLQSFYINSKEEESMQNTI

Regarding `CCCC(CC)c1ccccc1` (stereo unspecified), the result in experiment [1] and in [2] was inactive. For the molecule `C[Si](C)(C)N[Si](C)(C)C`, the outcome in experiment [1] and in [2] was inactive. In the case of `CC(C)(C)C1CCC(=O)CC1`, the molecule was classed as inactive in experiment [1] and in experiment [2]. Consider `O=C(O)c1cc(O)c2ccccc2c1O`, for which the call in experiment [1] and in experiment [2] was inactive. `CC(C)COC(=O)CC(C(=O)OCC(C)C)S(=O)(=O)O` (stereo unspecified): the molecule was classed as inactive in experiment [1]. Regarding `c1ccc(Nc2cccc3ccccc23)cc1`, the call in experiment [1] was inactive. Also, in experiment [2], the AC50 was 2.4 µM (active).

Regarding `O=C(O)CCC(=O)O`, the call in experiment [1] was inactive. Regarding `C=C[Si](OCCOC)(OCCOC)OCCOC`, the result in experiment [1] was inactive.

As for `CC(C)(C)NC(=O)[C@H]1CC[C@H]2[C@@H]3CC[C@H]4NC(=O)C=C[C@]4(C)[C@H]3CC[C@]12C`, the outcome in [3], in [1], in experiment [2], in [6], in experiment [7] and in experiment [8] was inactive. Moreover, the molecule was called inactive in experiment [9] and in [10]. Also, the AC50 was 67.2 µM (active) in experiment [4], 38.1 µM (active) in experiment [5], 78 µM (active) in [1] and 50 µM (active) in experiment [2]. As to `CCCCNC(=S)NCCCC`, the result in experiment [1] was inactive. As for `O=C(Oc1ccccc1)c1ccccc1O`, in experiment [1], the molecule was called inactive. `C1CNCCN1`: the molecule was called inactive in [1] and in experiment [2]. Turning to `CCCCNS(=O)(=O)c1ccc(C)cc1`, the outcome in [1] was inactive. For `N#Cc1ccc(C(c2ccc(C#N)cc2)n2cncn2)cc1`, the concentration at half-maximal activity (AC50) in [1] is 4.94 µM (active). On to `O=C(O)C1CCC(C(=O)O)CC1` (stereo unspecified), for which the outcome in experiment [1] was inactive. `CC(C)c1ccc(O)c(C(C)C)c1`: the result in experiment [1] was inactive. On the same count and under the same terms, to `C=C(C)C1CC=C(C)CC1` (stereo unspecified) belongs “inactive”. Take `CC(=O)OC1CCCCC1C(C)(C)C` (stereo unspecified): the molecule was called inactive in [1] and in [2].

Regarding `CC1=CCC2CC1C2(C)C` (stereo unspecified), in [1], the molecule was called inactive.

Take `O=C(OCc1ccccc1)c1ccc(O)cc1`: in experiment [1], the outcome was inactive. Regarding `Cc1ccc([N+](=O)[O-])cc1N`, the outcome in [1] and in [2] was inactive.

In the case of `CC12CCC(CC1)C(C)(C)O2`, in experiment [1], the outcome was inactive. On the same count and under the same terms, to `CCCCCCCCCCCCCCCCCCOS(=O)(=O)O` belongs “inactive”. Regarding `Fc1ccc(Br)cc1`, in experiment [1], the molecule was classed as inactive. For the molecule `CN(C)Cc1cc(CN(C)C)c(O)c(CN(C)C)c1`, in experiment [1], the AC50 is 4.16 µM (active). Consider `CCCCC(C=O)CC` (stereo unspecified), for which the outcome in experiment [1] was inactive. Consider `CCCCC(CC)COC(=O)/C=C/c1ccc(OC)cc1` (stereo unspecified), for which the result in [1] was inactive. As for `CCCC=C(C=O)CC`, the molecule was called inactive in [1]. On the same count and under the same terms, to `CC1=CC=C(C(C)C)CC1` belongs “inactive”. On to `CCCCCCCCCCCCCC(=O)OC(C)C`, for which the molecule was classed as inactive in [1] and in experiment [2].

In the case of `N#Cc1ccc(C2CCCc3cncn32)cc1` (stereo unspecified), the outcome in experiment [1] and in experiment [2] was inactive.

In the case of `CCCCc1ccc(Cl)cc1`, the molecule was classed as inactive in experiment [1] and in experiment [2]. For the molecule `CC(=O)OCc1ccccc1`, the call in [1] and in experiment [2] was inactive. Consider `O=S(=O)(O)c1ccc(N=Nc2c(O)ccc3ccccc23)cc1`, for which the molecule was called inactive in experiment [1] and in [2].

Turning to `COc1ccc(C(=O)c2ccccc2)c(O)c1`, the call in experiment [1] and in [2] was inactive.

For `CC1=NN(c2ccc(S(=O)(=O)O)cc2)C(=O)C1N=Nc1ccccc1` (stereo unspecified), the call in experiment [1] and in experiment [2] was inactive. As for `CCCCNS(=O)(=O)c1ccccc1`, the outcome in experiment [1] and in [2] was inactive. For the molecule `CCCCCCCCCCCCc1ccc(O)cc1`, the AC50 in experiment [1] and in experiment [2] was 16.6 µM (active) in each case. On to `NC(=O)Nc1ccccc1`, for which the result in experiment [1] and in experiment [2] was inactive. As to `CCCCOCCOC(=O)COc1ccc(Cl)cc1Cl`, the molecule was called inactive in [1] and in experiment [2].

Turning to `CC1(C)[C@@H]2CC[C@@]1(C)C(=O)C2`, the molecule was classed as inactive in experiment [1] and in experiment [2]. Turning to `CCCCC(CC)COS(=O)(=O)O` (stereo unspecified), the molecule was called inactive in experiment [1] and in experiment [2]. In the case of `CC(C)(C)N`, the molecule was called inactive in experiment [1] and in experiment [2]. In the case of `COc1ccc(-c2coc3cc(O)cc(O)c3c2=O)cc1`, the call in experiment [1] was inactive. For the same molecule, the AC50 in [2] was 0.86 µM (active). Regarding `C=C1C[C@H]2[C@@H]3C=C(C)C4=CC(=O)CC[C@]4(C)[C@H]3CC[C@]2(C)[C@@]1(OC(C)=O)C(C)=O`, the outcome in experiment [1] and in [2] was inactive. For `CN(C)c1ccc2nc3ccc(=[N+](C)C)cc-3sc2c1`, the values for the AC50 in [1] and in experiment [2] were 20.4 µM (active) and 9.9 µM (active), respectively.

`CC(C)(c1ccccc1)c1ccc(Nc2ccc(C(C)(C)c3ccccc3)cc2)cc1`: in [1], the outcome was inactive. Also, the AC50 in experiment [2] is 11.4 µM (active). `CCC[Si](OC)(OC)OC`: the molecule was called inactive in experiment [1] and in [2].

For `CC(C)c1cc(C(C)C)cc(C(C)C)c1`, the call in [1] and in experiment [2] was inactive. Regarding `O=C(O)CC(C(=O)O)S(=O)(=O)O` (stereo unspecified), the result in [1] and in experiment [2] was inactive. Turning to `Cc1c(C(=O)c2c[nH]n(C)c2=O)ccc(S(C)(=O)=O)c1C1=NOCC1`, the result in experiment [1] and in experiment [2] was inactive. With `CCOC(=O)c1ccccc1C`, the result in [1] and in experiment [2] was inactive. Regarding `O=C(Nc1ccccc1)c1cc(Cl)ccc1O`, the AC50 was 14.3 µM (active) in [1] and 16.6 µM (active) in experiment [2].

On to `O=C(OCCc1ccccc1)c1ccccc1`, for which the molecule was called inactive in [1] and in [2].

On to `CO[Si](C)(C)OC`, for which the molecule was classed as inactive in experiment [1] and in experiment [2].

For `CCCCCCCCCC(C)=O`, the molecule was classed as inactive in [1] and in experiment [2]. Take `CCc1occc(=O)c1O`: the molecule was classed as inactive in experiment [1] and in [2]. In the case of `C=C[C@@]1(C)CC(=O)[C@]2(O)[C@@]3(C)[C@@H](O)CCC(C)(C)[C@@H]3[C@H](O)[C@H](OC(C)=O)[C@@]2(C)O1`, the AC50 in experiment [1] is 6.78 µM (active). Further, the call in experiment [2] was inactive.

The term AC50 denotes the concentration at which the activity in the assay is half-maximal.
